Screening data (PubChem BioAssay)
TDP1 block = blocks human tyrosyl-DNA phosphodiesterase 1 | recombinant TDP1, AlphaScreen DNA substrate cleavage | 350,000 compounds, 0.28% hits | Potency, µM (highest dose often 130 µM), actives largely listed as inhibitors | Q9NUW8 | AID 485290; further: nearly all actives have a fitted effect of over 40% in size
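Signal: AlphaScreen proximity between streptavidin donor and anti-FITC acceptor beads on intact substrate. Reaction: Tdp1 1 nM, substrate 15 nM final, 5 min RT after 15 min compound preincubation.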
PLK1 PBD block = blocks phosphopeptide binding to human PLK1 polo-box domain; Plk1 PBD binding of FITC phosphopeptide, fluorescence polarization; Potency, µM, hits mostly inhibitors; 360,000 compounds, 2.8% hits; P53350; further: series mostly up to about 57 µM; nearly all actives have a fitted effect of over 65% in size
GCN5L2 inh = GCN5L2 (KAT2A) acetyltransferase inhibition; Q92830; GCN5L2 HAT assay, ThioGlo1 CoA-SH fluorescence; Potency, µM (doses to about 58.9 µM), usual class: inhibitors; 390,000 compounds, 0.21% hits
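Enzyme at 20nM final was mixed with library compounds for 15 min at room temperature. Peptide H3(1-25) at 75uM, acetyl-CoA at 70uM and ThioGlo1 at 50uM were then added. Plates were read immediately and after 20 min (Ex340nm/Em540nm).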
TDP1 cell CPT = growth inhibition of DT40 Tdp1-/-;hTDP1 cells with camptothecin (screen for TDP1 inhibitors); chicken DT40 Tdp1-/-;hTDP1 cells + 20 nM CPT, ATP luminescence, 48 h; Potency, µM (titrated, usually from 46.2 µM), actives largely listed as inhibitors; 420,000 compounds, 12% hits; AID 686979; further: nearly all actives have a fitted effect of over 55% in size
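Cell growth measured by CellTiter-Glo luminescence after a minimum 48 h, 37 C compound exposure with 20 nM CPT in Tdp1-knockout DT40 cells stably expressing hTDP1, seeded 400/well; qHTS titration format.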
VDR inhibitor = blocks the human vitamin D receptor; VDR-SRC2-3 peptide fluorescence polarization, 2 h; Potency, µM, actives largely listed as inhibitors; 400,000 compounds, 0.93% hits
Target sequence (P11473 whole entry, looked up): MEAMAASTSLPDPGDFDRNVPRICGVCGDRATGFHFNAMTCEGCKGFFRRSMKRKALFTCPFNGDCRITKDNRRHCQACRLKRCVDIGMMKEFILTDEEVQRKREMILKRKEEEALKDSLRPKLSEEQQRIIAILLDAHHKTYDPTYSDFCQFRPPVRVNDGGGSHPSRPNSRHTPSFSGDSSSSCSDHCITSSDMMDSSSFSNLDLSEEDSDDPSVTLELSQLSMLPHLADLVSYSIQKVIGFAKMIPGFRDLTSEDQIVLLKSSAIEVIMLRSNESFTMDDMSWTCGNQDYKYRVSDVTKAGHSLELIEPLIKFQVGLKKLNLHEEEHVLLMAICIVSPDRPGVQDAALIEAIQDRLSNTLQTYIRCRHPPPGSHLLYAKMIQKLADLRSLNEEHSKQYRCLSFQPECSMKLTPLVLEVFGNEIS
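Inhibition of the VDR/SRC2-3 peptide interaction is quantified by fluorescence polarization. Compounds (23 nl, pintool) incubate with the reagents for 2 hours at ambient room temperature.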
TDP1 cell noCPT = qHTS for Inhibitors of human tyrosyl-DNA phosphodiesterase 1 (TDP1): qHTS in cells in absence of CPT | DT40 Tdp1-/- hTDP1 cells, no CPT, ATP luminescence, 48 h | Potency, µM (top dose mostly 46.2 µM), actives largely listed as inhibitors | 420,000 compounds, 15% hits | AID 686978, 2013; further: nearly all actives have a fitted effect of over 55% in size
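Stably hTDP1-transfected Tdp1-null chicken DT40 cells were treated with library compounds minus camptothecin and grown for at least 48 hr at 37 °C, after which cellular ATP was quantified by luminescence.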
Large screens that a line does not name were inactive; ! = not active in a repeat. Only some compounds are listed: those with a hit (about 18% of all), similar ones and a draw of the others. The call rests on the fitted dose curve; in most records, active means well fitted curve in the direction sought with a large enough effect; inconclusive means small, poorly fitted or top-dose-only effect, or another doubt; inactive means no such curve, though single readings can be large; an effect the other way counts as inactive or inconclusive.

CN1CCN(Cc2nc3ccccc3c(=O)n2Cc2nc(-c3ccccc3F)cs2)CC1	PLK1 PBD block inconclusive, TDP1 cell CPT 16µM, TDP1 cell noCPT 10µM
CCCSc1nc(NCc2ccco2)c2c3c(sc2n1)COC(C)(C)C3	GCN5L2 inh inconclusive, TDP1 cell noCPT inconclusive
COc1cccc(NC(=O)c2ccc3nc(C)c(N(C)Cc4ccc(NC(C)=O)cc4)n3c2)c1	TDP1 cell CPT inconclusive (no result: TDP1 block, GCN5L2 inh, VDR inhibitor)
Cc1ccc2[nH]c(=O)c(CN(C(=O)c3cccs3)c3ccccc3)cc2c1	TDP1 cell CPT inconclusive, TDP1 cell noCPT 16µM
Cc1ccc(SC[C@H](C)CN2CC[C@H](NC(=O)OCc3ccccc3)CCC2=O)cc1	TDP1 cell CPT 15.8µM!, TDP1 cell noCPT 11.2µM (no result: TDP1 block)
COc1ccc(C(=O)N(Cc2ccco2)Cc2cc3cc(C)ccc3[nH]c2=O)cc1OC	TDP1 cell CPT inconclusive, TDP1 cell noCPT 16µM (no result: TDP1 block, GCN5L2 inh)
COc1ccc(/C=C2/SC(=S)N(CC(=O)O)C2=O)cc1OCc1ccc(Cl)cc1	PLK1 PBD block 30µM, GCN5L2 inh inconclusive, VDR inhibitor inconclusive (no result: TDP1 block)
COc1ccc(-n2c(SC3CCOC3=O)nc3ccccc3c2=O)cc1Cl (stereo not given)	PLK1 PBD block inconclusive, TDP1 cell CPT 13µM, TDP1 cell noCPT inconclusive
CC(C)(CNC(=O)c1cccc(S(=O)(=O)Nc2ccc(SC(F)F)cc2)c1)N1CCOCC1	PLK1 PBD block 13.4µM, TDP1 cell CPT inconclusive (no result: TDP1 block, GCN5L2 inh)
COc1cc(-c2ccc(N3C(c4ccsc4)=Cc4ccc(F)cc4C3c3c[nH]c4ccc(C#N)cc34)cc2)cc(OC)c1OC (stereo not given)	TDP1 cell CPT inconclusive, TDP1 cell noCPT inconclusive (no result: TDP1 block, GCN5L2 inh, VDR inhibitor)
COc1ccccc1/C=C1\SC(=S)N(C(C(=O)O)c2ccccc2)C1=O (stereo not given)	PLK1 PBD block 24µM
O/N=C(/CBr)c1ccc2ccccc2c1	none (no result: TDP1 block, PLK1 PBD block, GCN5L2 inh, VDR inhibitor)
CCN(CC(=O)NCc1ccc(F)cc1)C(=O)CCNS(=O)(=O)c1cccc(C)c1	none
C=CC[C@@H](CC(=O)N[C@H](CO)Cc1ccccc1)C(=O)N[C@H](COC(=O)[C@@H](CC=C)CC(=O)OC(C)(C)C)Cc1c[nH]c2ccccc12	TDP1 cell CPT inconclusive, TDP1 cell noCPT inconclusive
N#Cc1cccnc1N1CCN(C(=O)c2cccc3c2C(=O)c2ccc(Cl)cc2S3(=O)=O)CC1	TDP1 cell CPT inconclusive, TDP1 cell noCPT 16.4µM
COc1c(C)cc(C(=O)C2CCCN(Cc3cccc4nccnc34)C2)cc1C (stereo not given)	TDP1 cell CPT inconclusive, TDP1 cell noCPT 16.4µM
Cc1ccc(N2CCN(S(=O)(=O)c3c(C)[nH]c(=O)[nH]c3=O)CC2C)cc1 (stereo not given)	none (no result: PLK1 PBD block)
CC(C)(C)NC(=O)CN(C(=O)c1csnn1)c1cccc2c1CCCC2	none
O=C(OCc1cn([C@@H]2CN(C(=O)C3CCCCC3)[C@@H](c3ccc(Cl)cc3)C[C@H]2O)nn1)c1ccccc1	TDP1 cell noCPT inconclusive (no result: TDP1 block, GCN5L2 inh, VDR inhibitor)
CC1CCN(CCCNC(=O)c2ccc3c(Cl)c4c(nc3c2)CCCC4)CC1	TDP1 cell CPT 13µM, TDP1 cell noCPT 3.7µM
COC(=O)c1ccc2nc(-c3ccc(Cl)cc3)c(Cc3ccsc3)n2c1	TDP1 cell CPT inconclusive, TDP1 cell noCPT 12µM (no result: TDP1 block, GCN5L2 inh, VDR inhibitor)
COc1cc(/C=N/NC(=O)C2COc3ccccc3O2)ccc1O (stereo not given)	none
CC(=NNC(N)=S)c1ccc2cc3c(cc2c1)OCO3	TDP1 cell CPT 23µM, TDP1 cell noCPT 10µM (no result: TDP1 block, GCN5L2 inh, VDR inhibitor)
O=c1cc(C(Cl)(Cl)Cl)oc2c1ccc1ccccc12	TDP1 cell CPT 0.15µM, TDP1 cell noCPT 0.52µM
O=C(O)C(CCC(C(=O)O)c1ccccc1)c1ccccc1 (stereo not given)	none (no result: TDP1 block, GCN5L2 inh)
Cc1ncoc1C(=O)NC1CCCc2c1cnn2-c1cc(F)cc(F)c1 (stereo not given)	TDP1 cell noCPT 26µM (no result: TDP1 block, GCN5L2 inh, VDR inhibitor)
CC(NC(=O)c1ccc2c(c1)N(Cc1ccc(Cl)cc1)C(=O)c1ccccc1S2=O)c1ccccc1 (stereo not given)	TDP1 cell CPT inconclusive (no result: PLK1 PBD block)
CC1=C(C(=O)OC(C)C)C(c2cccc([N+](=O)[O-])c2)C(C(=O)OC2CN(C(c3ccccc3)c3ccccc3)C2)=C(N)N1 (stereo not given)	TDP1 cell CPT inconclusive, TDP1 cell noCPT inconclusive (no result: TDP1 block, PLK1 PBD block)
